Experimental data published in PubChem BioAssay (EPA / NIEHS).
“And” between values parts separate entries of the source, which are not always exact repeats. Identical values can stand only once. Results filed as inconclusive are left out. Some structures have more than one record in an assay (separate samples or runs), and their calls can disagree. The source made the active and inactive calls. How the source made its calls, unless noted: active means hit-call score of the fitted dose curve at least 0.9, where 1 is the maximum; inactive means score below 0.9.

What was measured:
[1] = read-out: Monokine induced gamma interferon (MIG), CXCL9 (gene 4283); experiment: BSK_SAg_MIG: BioMAP Diversity Plus: SAg Assay for Monokine induced gamma interferon (MIG) Biomarker Activity (AID 2283092); conditions: primary human HUVEC with PBMC; actives raise or lower the signal
Outline: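 Endothelial cells and PBMC were co-cultured, exposed to test chemicals, and sampled 24 h later. MIG was measured by ELISA, and responses were fitted in both directions relative to DMSO.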

[2] = BSK_SAg_PBMCCytotoxicity: PBMC Cytotoxicity Assessment in the BioMAP Diversity Plus: SAg Assay (AID 2283093); conditions: primary human HUVEC with PBMC;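 further: PBMC viability measured as Alamar Blue reduction fluorescence at 546/580 nm; fitted both ways against DMSO so a hit may be loss or gain of signal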;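 on AC50: PBMC superantigen activated with SEB plus TSST-1 one hour after compound addition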
Outline: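 HUVEC/PBMC co-culture; PBMC exposed to chemical 1 h before SEB and TSST-1 activation (20 ng/mL each), incubated 90 h, then Alamar Blue 6 h, fluorescence 546/580 nm. Bidirectional fit versus DMSO baseline.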

[3] = read-out: Interleukin-8 (IL8), CXCL8 (gene 3576); experiment: BSK_SAg_IL8: BioMAP Diversity Plus: SAg Assay for Interleukin-8 (IL8) Biomarker Activity (AID 2283094); conditions: primary human HUVEC with PBMC; actives raise or lower the signal
Outline: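 In this co-culture of human umbilical vein endothelium with peripheral blood mononuclear cells, IL-8 is assayed by ELISA at 24 h. DMSO serves as baseline for bidirectional curve fitting.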

[4] = BSK_SAg_Proliferation: Cell Proliferation Assessment in the BioMAP Diversity Plus: SAg Assay (AID 2283095); conditions: primary human HUVEC with PBMC;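 further: relative cell number as total protein by SRB absorbance in sub-confluent culture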
Outline: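 Readout is SRB-stained protein (560 nm) in a primary human HUVEC and PBMC co-culture; sub-confluent cultures are read at 96 h. Activity is fitted bidirectionally using DMSO as baseline.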

[5] = BSK_SAg_SRB: Viability Assessment in the BioMAP Diversity Plus: SAg Assay (AID 2283096); conditions: primary human HUVEC with PBMC;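 further: cells read one day after compound addition; hits may be either gain or loss of signal compared with DMSO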
Outline: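 Human umbilical vein endothelial cells co-cultured with PBMC, read 24 h after compound dosing. Total protein measured by sulforhodamine B staining (0.1% SRB after 10% TCA fixation, absorbance 560 nm); bidirectional fit versus DMSO baseline.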

[6] = target: human CYP2C9, CYP2C9 (gene 1559) (UniProt P11712); experiment: NVS_ADME_hCYP2C9: NovaScreen (NVS) CYP450-related Enzyme Activity (ADME) Assay for human CYP2C9 (AID 2283108; active means hit-call score of the fitted dose curve at least 0.9, where 1 is the maximum)
Outline: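 Recombinant human CYP2C9 expressed in SF9 cells, fluorogenic substrate, fluorescence read 0.75 h after dosing. Chemicals first run in duplicate at 10 uM, with actives followed in concentration series; loss of signal versus acetonitrile baseline.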

[7] = target: Cytochrome P450 2C19 (Homo sapiens) (UniProt P33261); experiment: NVS_ADME_hCYP2C19: NovaScreen (NVS) CYP450-related Enzyme Activity (ADME) Assay for human CYP2C19 (AID 2283113; active means hit-call score of the fitted dose curve at least 0.9, where 1 is the maximum;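 further: potency for inhibition seen as loss of fluorescent signal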)
Outline: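 Cell-free assay of recombinant human CYP2C19 expressed in insect cells, with a fluorogenic substrate; fluorescence intensity read 1 hour after dosing. Loss of signal relative to acetonitrile negative control indicates inhibition. Primary screen at 10 uM in duplicate, then concentration series.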

[8] = target: human Esterase Plasma (ES), BCHE (gene 590) (UniProt P06276); experiment: NVS_ENZ_hES: NovaScreen (NVS) Enzymatic Assay for human Esterase Plasma (ES) (AID 2283157; active means hit-call score of the fitted dose curve at least 0.9, where 1 is the maximum)
Outline: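 Esterase from human plasma, cell-free, colorimetric absorbance read 0.25 h after dosing. Screened at 25 uM in duplicate, with threshold-passing chemicals run in concentration-response up to 50 uM; loss of signal fitted versus DMSO.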

[9] = target: human Ephrin type-A Receptor 1 (EphA1), EPHA1 (gene 2041) (UniProt P21709); experiment: NVS_ENZ_hEphA1: NovaScreen (NVS) Enzymatic Assay for human Ephrin type-A Receptor 1 (EphA1) (AID 2283158; active means hit-call score of the fitted dose curve at least 0.9, where 1 is the maximum;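 further: activity is signal loss versus DMSO meaning EphA1 kinase inhibition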)
Outline: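 Cell-free enzymatic assay with recombinant EphA1 and fluorescent substrate; product separated by electrophoretic mobility shift, fluorescence intensity read 1 hour after dosing. Loss of signal versus DMSO baseline; primary duplicate screen at 25 uM, actives followed to 50 uM top concentration.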

[10] = target: human Phosphoinositide 3-kinase alpha (PI3Ka), PIK3CA (gene 5290) (UniProt P42336); experiment: NVS_ENZ_hPI3Ka: NovaScreen (NVS) Enzymatic Assay for human Phosphoinositide 3-kinase alpha (PI3Ka) (AID 2283196; active means hit-call score of the fitted dose curve at least 0.9, where 1 is the maximum)
Outline: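 Fluorescence/mobility-shift readout of substrate conversion by recombinant enzyme, 1 h post-dosing. Primary screen in duplicate at 25 uM; actives (e.g. ≥30% inhibition) retested in singleton concentration-response, top concentration 50 uM.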

[11] = target: human Caspase 5 (CASP5), CASP5 (gene 838) (UniProt P51878); experiment: NVS_ENZ_hCASP5: NovaScreen (NVS) Enzymatic Assay for human Caspase 5 (CASP5) (AID 2283137; active means hit-call score of the fitted dose curve at least 0.9, where 1 is the maximum)
Outline: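 Cell-free protease assay with bacterially expressed CASP5 and a fluorescent substrate, measured at 2 h. Values fitted relative to DMSO as baseline, from concentration-response series topping at 50 uM.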

[12] = target: human Beta-secretase (BACE), BACE1 (gene 23621) (UniProt P56817); experiment: NVS_ENZ_hBACE: NovaScreen (NVS) Enzymatic Assay for human Beta-secretase (BACE) (AID 2283140; active means hit-call score of the fitted dose curve at least 0.9, where 1 is the maximum;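 further: hits are inhibitors that reduce fluorescent substrate signal versus DMSO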)
Outline: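 Recombinant BACE1 (SF9 extract) incubated with compound and fluorescent substrate, 1 h. Plates carried positive and DMSO negative controls. Initial single dose 25 uM, duplicate; confirmation by concentration series.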

[13] = target: human Dual Specificity Protein Phosphatase 3 (DUSP3), DUSP3 (gene 1845) (UniProt P51452); experiment: NVS_ENZ_hDUSP3: NovaScreen (NVS) Enzymatic Assay for human Dual Specificity Protein Phosphatase 3 (DUSP3) (AID 2283152; active means hit-call score of the fitted dose curve at least 0.9, where 1 is the maximum;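 further: phosphatase activity of recombinant human DUSP3 on a fluorogenic substrate without cells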)
Outline: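 Cell-free assay with recombinant human DUSP3 and fluorogenic substrate, read by fluorescence intensity. Primary screen ran duplicate at 25 uM; actives followed up in concentration series; loss of signal versus DMSO scored.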

[14] = target: human Matrix Metalloproteinase-9 (MMP9), MMP9 (gene 4318) (UniProt P14780); experiment: NVS_ENZ_hMMP9: NovaScreen (NVS) Enzymatic Assay for human Matrix Metalloproteinase-9 (MMP9) (AID 2283190; active means hit-call score of the fitted dose curve at least 0.9, where 1 is the maximum;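 further: cell-free recombinant MMP9 protease activity read by fluorescent substrate signal; active means inhibition seen as loss of fluorescence signal versus DMSO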)
Outline: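 Extracted enzyme, fluorescent substrate, 1 h post-dose read. Single conc 25 uM in duplicate, then concentration series for actives. Activity = signal loss relative to DMSO negative control.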

[15] = target: human Phosphodiesterase 10 (PDE10), PDE10A (gene 10846) (UniProt Q9Y233); experiment: NVS_ENZ_hPDE10: NovaScreen (NVS) Enzymatic Assay for human Phosphodiesterase 10 (PDE10) (AID 2283195; active means hit-call score of the fitted dose curve at least 0.9, where 1 is the maximum)
Outline: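 Recombinant human PDE10 with fluorescent substrate, 1 h, product separated by electrophoretic mobility shift. Loss of enzyme activity fitted against DMSO; initial screen 25 uM in duplicate, actives run to 50 uM maximum.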

[16] = target: Cytochrome P450 3A4 (Homo sapiens) (UniProt P08684); experiment: NVS_ADME_hCYP3A4: NovaScreen (NVS) CYP450-related Enzyme Activity (ADME) Assay for human CYP3A4 (AID 2283110; active means hit-call score of the fitted dose curve at least 0.9, where 1 is the maximum)
Outline: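 Cell-free recombinant enzyme expressed in insect cells; fluorescent substrate turnover read after 0.33 h, acetonitrile as negative control. Primary screen in duplicate at 10 uM, actives then tested in concentration series.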

Chain of human CYP2C9, CYP2C9 (gene 1559) (P11712 whole entry, looked up): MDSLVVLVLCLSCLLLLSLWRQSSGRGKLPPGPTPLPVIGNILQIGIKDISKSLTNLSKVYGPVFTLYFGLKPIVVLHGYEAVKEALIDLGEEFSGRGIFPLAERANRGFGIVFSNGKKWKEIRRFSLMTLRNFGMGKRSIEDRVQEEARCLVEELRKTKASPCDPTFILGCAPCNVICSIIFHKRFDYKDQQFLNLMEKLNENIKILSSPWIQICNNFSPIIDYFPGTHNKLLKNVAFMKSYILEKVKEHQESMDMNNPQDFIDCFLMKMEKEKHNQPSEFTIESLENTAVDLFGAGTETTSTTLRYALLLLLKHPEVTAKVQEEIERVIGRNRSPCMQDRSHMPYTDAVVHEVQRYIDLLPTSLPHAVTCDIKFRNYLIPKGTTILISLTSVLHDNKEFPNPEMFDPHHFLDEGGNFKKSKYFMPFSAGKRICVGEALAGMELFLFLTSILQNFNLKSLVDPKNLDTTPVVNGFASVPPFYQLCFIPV
Chain of human Ephrin type-A Receptor 1 (EphA1), EPHA1 (gene 2041) (P21709 whole entry, looked up): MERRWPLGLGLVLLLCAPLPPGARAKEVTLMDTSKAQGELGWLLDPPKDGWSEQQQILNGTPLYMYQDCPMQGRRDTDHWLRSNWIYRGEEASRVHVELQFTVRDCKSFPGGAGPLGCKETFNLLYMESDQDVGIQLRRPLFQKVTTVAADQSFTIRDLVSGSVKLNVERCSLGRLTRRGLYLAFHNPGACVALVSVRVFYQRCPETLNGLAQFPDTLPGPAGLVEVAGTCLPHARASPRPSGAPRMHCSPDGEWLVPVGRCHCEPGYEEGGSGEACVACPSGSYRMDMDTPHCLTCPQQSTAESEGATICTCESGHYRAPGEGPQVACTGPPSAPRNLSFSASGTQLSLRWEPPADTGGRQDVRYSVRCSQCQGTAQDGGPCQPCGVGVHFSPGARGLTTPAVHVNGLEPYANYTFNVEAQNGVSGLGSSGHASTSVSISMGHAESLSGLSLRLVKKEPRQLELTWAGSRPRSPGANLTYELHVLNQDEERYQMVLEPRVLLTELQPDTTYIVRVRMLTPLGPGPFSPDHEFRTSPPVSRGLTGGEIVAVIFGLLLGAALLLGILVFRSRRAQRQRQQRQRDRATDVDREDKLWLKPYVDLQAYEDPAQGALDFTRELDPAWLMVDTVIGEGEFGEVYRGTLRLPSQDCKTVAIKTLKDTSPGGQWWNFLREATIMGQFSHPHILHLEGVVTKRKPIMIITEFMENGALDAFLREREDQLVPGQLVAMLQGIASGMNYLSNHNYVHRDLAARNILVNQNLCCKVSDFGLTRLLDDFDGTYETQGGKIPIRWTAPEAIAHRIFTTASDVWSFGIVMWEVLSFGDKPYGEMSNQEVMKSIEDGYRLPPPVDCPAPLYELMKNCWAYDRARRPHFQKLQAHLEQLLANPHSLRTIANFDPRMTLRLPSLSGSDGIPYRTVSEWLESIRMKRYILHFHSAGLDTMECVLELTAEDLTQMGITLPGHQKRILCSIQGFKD
Chain of human Matrix Metalloproteinase-9 (MMP9), MMP9 (gene 4318) (P14780 whole entry, looked up): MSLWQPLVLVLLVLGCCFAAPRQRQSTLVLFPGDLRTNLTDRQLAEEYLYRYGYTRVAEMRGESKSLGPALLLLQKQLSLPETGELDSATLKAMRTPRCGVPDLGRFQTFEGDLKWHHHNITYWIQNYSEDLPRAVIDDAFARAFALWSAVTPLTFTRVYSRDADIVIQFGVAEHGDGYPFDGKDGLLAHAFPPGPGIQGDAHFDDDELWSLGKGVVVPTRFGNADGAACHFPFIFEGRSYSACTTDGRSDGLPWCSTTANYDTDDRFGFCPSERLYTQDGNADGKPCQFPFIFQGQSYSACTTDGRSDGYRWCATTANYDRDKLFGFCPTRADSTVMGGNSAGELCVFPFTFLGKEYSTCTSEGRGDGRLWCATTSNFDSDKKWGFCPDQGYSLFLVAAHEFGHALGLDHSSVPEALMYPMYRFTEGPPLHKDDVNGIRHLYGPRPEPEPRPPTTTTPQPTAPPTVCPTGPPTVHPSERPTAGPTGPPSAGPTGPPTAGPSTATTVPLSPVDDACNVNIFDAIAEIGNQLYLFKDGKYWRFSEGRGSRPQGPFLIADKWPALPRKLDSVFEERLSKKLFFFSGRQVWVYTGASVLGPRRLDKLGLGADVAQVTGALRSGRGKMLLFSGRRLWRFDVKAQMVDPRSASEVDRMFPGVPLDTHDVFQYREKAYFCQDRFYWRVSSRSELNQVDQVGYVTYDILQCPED
Chain of human Phosphoinositide 3-kinase alpha (PI3Ka), PIK3CA (gene 5290) (P42336 whole entry, looked up): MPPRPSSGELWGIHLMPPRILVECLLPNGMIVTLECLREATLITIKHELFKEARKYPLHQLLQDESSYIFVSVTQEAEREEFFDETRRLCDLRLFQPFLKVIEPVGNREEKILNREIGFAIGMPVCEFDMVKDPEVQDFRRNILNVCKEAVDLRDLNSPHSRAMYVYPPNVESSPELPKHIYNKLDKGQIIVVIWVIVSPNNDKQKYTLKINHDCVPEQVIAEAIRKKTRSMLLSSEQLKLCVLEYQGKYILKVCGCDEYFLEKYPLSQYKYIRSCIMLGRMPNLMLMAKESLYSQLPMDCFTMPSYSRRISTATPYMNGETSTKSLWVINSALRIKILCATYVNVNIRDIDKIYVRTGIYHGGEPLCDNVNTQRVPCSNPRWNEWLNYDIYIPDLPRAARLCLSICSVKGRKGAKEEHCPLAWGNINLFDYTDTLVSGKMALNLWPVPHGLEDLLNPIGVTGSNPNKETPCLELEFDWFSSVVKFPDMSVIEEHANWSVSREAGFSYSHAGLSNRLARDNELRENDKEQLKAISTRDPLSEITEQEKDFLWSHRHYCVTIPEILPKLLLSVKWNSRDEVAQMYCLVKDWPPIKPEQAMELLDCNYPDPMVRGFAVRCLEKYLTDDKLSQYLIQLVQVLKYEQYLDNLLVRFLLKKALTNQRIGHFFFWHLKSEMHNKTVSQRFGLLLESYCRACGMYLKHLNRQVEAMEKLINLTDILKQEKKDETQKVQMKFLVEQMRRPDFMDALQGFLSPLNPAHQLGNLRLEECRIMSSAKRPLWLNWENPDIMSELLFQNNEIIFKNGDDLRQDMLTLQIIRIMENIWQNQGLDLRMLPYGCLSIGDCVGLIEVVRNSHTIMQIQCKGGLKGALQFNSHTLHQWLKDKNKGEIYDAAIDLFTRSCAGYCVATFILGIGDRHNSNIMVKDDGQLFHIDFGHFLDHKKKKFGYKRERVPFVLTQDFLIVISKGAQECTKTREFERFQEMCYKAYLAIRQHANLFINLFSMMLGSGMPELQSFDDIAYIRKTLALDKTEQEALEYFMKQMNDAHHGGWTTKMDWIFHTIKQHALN
Chain of human Esterase Plasma (ES), BCHE (gene 590) (P06276 whole entry, looked up): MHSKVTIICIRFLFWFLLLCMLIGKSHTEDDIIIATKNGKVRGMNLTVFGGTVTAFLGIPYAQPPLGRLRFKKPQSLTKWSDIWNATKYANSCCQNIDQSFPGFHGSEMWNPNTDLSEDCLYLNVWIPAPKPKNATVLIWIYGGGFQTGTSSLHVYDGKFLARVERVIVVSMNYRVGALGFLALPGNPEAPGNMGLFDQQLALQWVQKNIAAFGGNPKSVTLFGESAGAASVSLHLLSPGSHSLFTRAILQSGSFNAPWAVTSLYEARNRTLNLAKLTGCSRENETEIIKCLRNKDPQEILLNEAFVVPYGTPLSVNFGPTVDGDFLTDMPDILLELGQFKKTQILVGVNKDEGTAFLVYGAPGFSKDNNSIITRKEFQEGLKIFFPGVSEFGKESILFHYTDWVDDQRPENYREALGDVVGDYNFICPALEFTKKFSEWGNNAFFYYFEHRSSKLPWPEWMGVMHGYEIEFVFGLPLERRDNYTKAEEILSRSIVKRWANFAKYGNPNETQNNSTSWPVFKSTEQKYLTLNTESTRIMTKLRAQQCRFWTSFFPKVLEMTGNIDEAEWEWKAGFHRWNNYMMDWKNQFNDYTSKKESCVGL
Chain of human Beta-secretase (BACE), BACE1 (gene 23621) (P56817 whole entry, looked up): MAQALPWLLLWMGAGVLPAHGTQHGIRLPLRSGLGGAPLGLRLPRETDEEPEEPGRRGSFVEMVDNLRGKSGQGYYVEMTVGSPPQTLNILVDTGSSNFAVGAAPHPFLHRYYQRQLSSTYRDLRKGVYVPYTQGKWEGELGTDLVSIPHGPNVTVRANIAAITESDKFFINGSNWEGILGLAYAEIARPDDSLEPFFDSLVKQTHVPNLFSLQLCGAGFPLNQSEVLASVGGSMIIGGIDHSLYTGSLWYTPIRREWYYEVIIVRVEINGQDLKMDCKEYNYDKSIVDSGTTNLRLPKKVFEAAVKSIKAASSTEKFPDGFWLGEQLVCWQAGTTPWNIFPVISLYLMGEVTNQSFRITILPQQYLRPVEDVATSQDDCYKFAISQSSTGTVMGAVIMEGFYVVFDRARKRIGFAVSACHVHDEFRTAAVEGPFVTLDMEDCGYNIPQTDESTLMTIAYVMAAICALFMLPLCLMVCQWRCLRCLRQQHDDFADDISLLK
Chain of human Dual Specificity Protein Phosphatase 3 (DUSP3), DUSP3 (gene 1845) (P51452 whole entry, looked up): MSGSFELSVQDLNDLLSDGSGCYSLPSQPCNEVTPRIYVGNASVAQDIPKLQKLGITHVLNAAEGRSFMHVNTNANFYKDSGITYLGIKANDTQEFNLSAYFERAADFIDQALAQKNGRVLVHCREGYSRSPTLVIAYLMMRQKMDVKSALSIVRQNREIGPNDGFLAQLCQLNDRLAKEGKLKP
Chain of human Caspase 5 (CASP5), CASP5 (gene 838) (P51878 whole entry, looked up): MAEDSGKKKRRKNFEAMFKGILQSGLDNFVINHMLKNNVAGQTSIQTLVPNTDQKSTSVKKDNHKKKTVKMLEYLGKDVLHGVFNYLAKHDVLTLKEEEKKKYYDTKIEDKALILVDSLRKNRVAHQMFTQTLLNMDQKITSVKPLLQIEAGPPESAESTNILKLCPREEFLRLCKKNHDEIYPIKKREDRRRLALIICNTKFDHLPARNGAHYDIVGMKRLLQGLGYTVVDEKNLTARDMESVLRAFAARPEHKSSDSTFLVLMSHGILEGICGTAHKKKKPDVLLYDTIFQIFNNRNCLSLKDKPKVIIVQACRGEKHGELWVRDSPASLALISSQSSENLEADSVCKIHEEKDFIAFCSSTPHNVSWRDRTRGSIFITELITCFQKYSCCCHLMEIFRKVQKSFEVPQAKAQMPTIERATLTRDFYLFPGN

CCCCC(CC)COC(=O)/C=C\C(=O)OCC(CC)CCCC (stereo not given)
outcome [1]: inactive
outcome [2]: inactive
outcome [3]: inactive
AC50 [4]: 20 µM (active)
outcome [5]: inactive

CCC(=O)OCc1ccccc1
outcome [1]: inactive
outcome [2]: inactive
outcome [3]: inactive
outcome [4]: inactive
outcome [5]: inactive

CCn1c2ccccc2c2cc(N)ccc21
outcome [1]: inactive
outcome [2]: inactive
AC50 [3]: 0.0208 µM (active)
outcome [4]: inactive
outcome [5]: inactive
AC50 [6]: 0.405 µM (active)
AC50 [7]: 2.03 µM (active)
AC50 [8]: 27.1 µM (active)
AC50 [9]: 19.3 µM (active)
AC50 [10]: 9.32 µM (active)

O=C(O)c1cn(-c2ccc(F)cc2)c2cc(N3CCNCC3)c(F)cc2c1=O
outcome [1]: inactive
outcome [2]: inactive
outcome [3]: inactive
outcome [4]: inactive
outcome [5]: inactive

NCCNCCN
outcome [1]: inactive
outcome [2]: inactive
outcome [3]: inactive
outcome [4]: inactive
outcome [5]: inactive

O=P(c1ccccc1)(c1ccccc1)c1ccccc1
outcome [1]: inactive
outcome [2]: inactive
outcome [3]: inactive
outcome [4]: inactive
outcome [5]: inactive
AC50 [6]: 3.19 µM (active)
AC50 [7]: 0.0121 µM (active)

O=C1CCCCCCCCCCCCCCO1
outcome [1]: inactive
AC50 [2]: 11.7 µM (active)
outcome [3]: inactive
AC50 [4]: 10.3 µM (active)
outcome [5]: inactive

Cc1cc(C2(c3cc(C)c(O)cc3C)OS(=O)(=O)c3ccccc32)c(C)cc1O
outcome [1]: inactive
AC50 [2]: 27.3 µM (active)
outcome [2]: inactive
outcome [3]: inactive
outcome [4]: inactive
outcome [5]: inactive

C[C@H]1C[C@@H]2[C@H]([C@@H](O)C[C@@]3(C)[C@H]2CC[C@]3(O)C(=O)CO)[C@@]2(C)C=CC(=O)C=C12
outcome [1]: inactive
outcome [2]: inactive
AC50 [3]: 4.3 µM (active) and 1.37 µM (active)
AC50 [4]: 2.49 µM (active) and 6.67 µM (active)
outcome [5]: inactive

CC(=O)OCCC(C)CC(C)(C)C (stereo not given)
outcome [1]: inactive
outcome [2]: inactive
outcome [3]: inactive
AC50 [4]: 1.85 µM (active)
outcome [4]: inactive
outcome [5]: inactive

CC(=O)Nc1ccccc1O
outcome [1]: inactive
outcome [2]: inactive
outcome [3]: inactive
outcome [4]: inactive
outcome [5]: inactive

CC[Si](OC(C)=O)(OC(C)=O)OC(C)=O
outcome [1]: inactive
outcome [2]: inactive
outcome [3]: inactive
outcome [4]: inactive
outcome [5]: inactive

OC1OC[C@@H](O)[C@H](O)[C@H]1O (stereo not given in full)
outcome [1]: inactive
outcome [2]: inactive
outcome [3]: inactive
outcome [4]: inactive
outcome [5]: inactive

CN(CCOc1ccc(CC2SC(=O)NC2=O)cc1)c1ccccn1 (stereo not given)
outcome [1]: inactive
outcome [2]: inactive
AC50 [3]: 20 µM (active)
AC50 [4]: 20 µM (active)
outcome [5]: inactive

CCCCC/C=C/C=C/C=O
AC50 [1]: 35.6 µM (active)
AC50 [2]: 20 µM (active)
AC50 [3]: 20 µM (active)
AC50 [4]: 14.2 µM (active)
AC50 [5]: 31.5 µM (active)
AC50 [11]: 0.627 µM (active)
AC50 [12]: 25 µM (active)
AC50 [13]: 9.31 µM (active)
outcome [9]: inactive
AC50 [14]: 25 µM (active)
outcome [15]: inactive
outcome [10]: inactive

C=C[Si](OCC)(OCC)OCC
outcome [1]: inactive
outcome [2]: inactive
outcome [3]: inactive
outcome [4]: inactive
outcome [5]: inactive

CC(C)c1ccc(C(C)C)cc1
outcome [1]: inactive
outcome [2]: inactive
outcome [3]: inactive
outcome [4]: inactive
outcome [5]: inactive

CCCCCCCCCCCCCCCCCC(=O)OCC(CC)CCCC (stereo not given)
outcome [1]: inactive
outcome [2]: inactive
outcome [3]: inactive
outcome [4]: inactive
outcome [5]: inactive

CC(=O)O[C@]1(C(C)=O)CC[C@H]2[C@@H]3C[C@H](C)C4=CC(=O)CC[C@]4(C)[C@H]3CC[C@@]21C
outcome [1]: inactive
outcome [2]: inactive
outcome [3]: inactive
outcome [4]: inactive
outcome [5]: inactive
AC50 [6]: 0.119 µM (active)
AC50 [16]: 0.00997 µM (active)
AC50 [7]: 2.5 µM (active)
outcome [14]: inactive

Cc1ccc(O)c(C(C)(C)C)c1
AC50 [1]: 38.1 µM (active)
AC50 [2]: 35.8 µM (active)
AC50 [3]: 32.8 µM (active)
AC50 [4]: 32 µM (active)
AC50 [5]: 31.9 µM (active)

CC(=O)[C@H]1CC[C@H]2[C@@H]3CC=C4C[C@@H](O)CC[C@]4(C)[C@H]3CC[C@]12C
outcome [1]: inactive
AC50 [2]: 6.25 µM (active) and 7.57 µM (active)
outcome [3]: inactive
outcome [4]: inactive
outcome [5]: inactive

C=C(C)C(=O)O[C@H]1C[C@@H]2CC[C@@]1(C)C2(C)C
AC50 [1]: 36.3 µM (active)
AC50 [2]: 33.1 µM (active)
AC50 [3]: 35.3 µM (active)
AC50 [4]: 30.7 µM (active)
AC50 [5]: 30.9 µM (active)

OC[C@H]1O[C@H](O[C@]2(CCl)O[C@H](CCl)[C@@H](O)[C@@H]2O)[C@H](O)[C@@H](O)[C@H]1Cl
outcome [1]: inactive
outcome [2]: inactive
outcome [3]: inactive
outcome [4]: inactive
outcome [5]: inactive

O=C(O)C[C@H](O)C[C@H](O)/C=C/c1c(C2CC2)nc2ccccc2c1-c1ccc(F)cc1
outcome [1]: inactive
outcome [2]: inactive
AC50 [3]: 0.0041 µM (active)
AC50 [4]: 0.756 µM (active)
AC50 [5]: 0.104 µM (active)

BrC1CCC(Br)C(Br)CCC(Br)C(Br)CCC1Br (stereo not given)
outcome [1]: inactive
AC50 [2]: 2.03 µM (active)
outcome [3]: inactive
AC50 [4]: 4.63 µM (active)
AC50 [5]: 4.67 µM (active)
